# From PubChem BioAssay AID624351 (Southern Research Specialized Biocontainment Screening …, 2012)
# The campaign covered roughly 2,400 compounds. About 1,400 (58%) were called active.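 How the source made its calls: active means inhibition of 30% or more at any tested dose; inconclusive means primary hits over the limit that were never retested; inactive means the rest.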 So high a share suggests a set chosen from earlier hits. Some of the results follow.
# Assay: ADP Hunter readout inhibition without MgcRacGAP – biochemical, coupled enzyme counter-screen, artefact control for MgcRacGAP inhibitor project, dose response (AID 624351);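 further: signal is the ADP detection kit reading of free GDP without any GAP enzyme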
# Details: fluorescence, no MgcRacGAP; series mostly up to 80 µM
row,SMILES,IC50
1,CCN(CC)CC(=O)NN(Cc1ccccc1)c1ccccc1,inactive
2,CCOC(=O)C1Nc2ccc(C(=O)O)cc2C2C=CCC12 (stereo not given),inactive
3,COc1cc(/C=N/NC(=O)/C(=C/c2ccccc2)CCO)ccc1O,45.8 µM (active)
4,Cc1cccc(C)c1OCCCCN1CCNCC1,inactive
5,CCOc1ccc(OCCOCCN2CCCC2)cc1,inactive
6,CN(CC(=O)NCc1ccncc1)S(=O)(=O)c1ccc(Cl)cc1,inactive
7,O=C(C1CCCN(Cc2cccnc2)C1)N1CCCCC1 (stereo not given),inactive
8,COc1cc(/C=N/NC(=O)c2cc(-c3c(C)nn(-c4ccccc4)c3C)n[nH]2)ccc1O,38.8 µM (active)
9,O=c1[nH]c(/C=C\c2ccc(O)cc2)nc(O)c1[N+](=O)[O-],43.4 µM (active)
10,Nc1ccc(Nc2nc(-c3ccncc3)cs2)cc1,9.43 µM (active)
11,CCC(CC)N1CCN(C(=O)c2cccc(Cl)c2)CC1,inactive
12,COc1cc(/C=N/NC(=S)Nc2cccc(C(=O)O)c2)ccc1O,46.3 µM (active)
13,COc1cccc(CN2CCN(Cc3cc(OC)c(OC)cc3[N+](=O)[O-])CC2)c1,inactive
14,CCN1CCN(C(C)C(=O)NC2CCCCC2)CC1 (stereo not given),inactive
15,S=c1[nH]nc2ccccn12,24 µM (active)
16,c1ccc(CCNCCCOc2cccc3ccccc23)cc1,inactive
17,c1ccc(-c2ccccc2OCCOCCN2CCOCC2)cc1,inactive
18,COc1ccc2oc(=O)c(C(=O)Oc3ccc(NC(C)=O)cc3)cc2c1,inactive
19,COc1cc(/C=N/N=C2/C(=O)Nc3ccccc32)cc(OC)c1O,59.2 µM (active)
20,CCc1nn(C(C)C(=O)N2CCN(c3ccc(OC)cc3)CC2)c(=O)c2cc3occc3n12 (stereo not given),inactive
21,Nc1ccc2nc(CCCCc3nc4ccccc4[nH]3)[nH]c2c1,59.4 µM (active)
22,Oc1ccc(/C=N/Nc2ccc(C(F)(F)F)cn2)cc1,29.7 µM (active)
23,COc1cc(OC)c2cc[nH]c2c1,80.5 µM (active)
24,Cc1ccc(/C=C/C(=O)Nc2ccc([N+](=O)[O-])c(NC(=O)/C=C/c3ccc(C)o3)c2)o1,inactive
25,C[N+](C)(C)CCC(=O)N1C/C(=C/c2ccccc2)C(=O)/C(=C\c2ccccc2)C1,inactive
26,COc1ccc(C2NC(=O)C(C#N)=C(S)N2c2cccc(C)c2)cc1OC (stereo not given),inactive
27,CCOc1cc(-c2nc3ccccc3s2)ccc1O,48.6 µM (active)
28,CC1N(C)c2cccc3cccc(c23)N1C,21 µM (active)

row,SMILES,IC50
1,Cc1cc(C)c2c(c1)NC(C(=O)O)C1CC=CC21 (stereo not given),inactive
2,COc1cccc(NC2=C(C#N)C(=O)NC(c3cccc(OC)c3O)S2)c1 (stereo not given),inactive
3,O=C(CN1CCN(Cc2ccccc2)CC1)NC(c1ccccc1)c1ccccc1,inactive
4,Oc1ccccc1/C=N/n1c(-c2ccccc2)n[nH]c1=S,71.4 µM (active)
5,O=C(CSc1nnnn1-c1ccc(F)cc1)c1ccc(O)c(O)c1,77.2 µM (active)
6,COc1cc(/C=N/NC(=O)c2cccc([N+](=O)[O-])c2)ccc1O,35.9 µM (active)
7,Cc1nc2ncccn2c1-c1csc(Nc2ccc(O)cc2)n1,11.1 µM (active)
8,CSc1ccc(/C=N/Nc2cccc(C(=O)O)c2)cc1,inactive
9,COc1cc(CNCc2ccccc2C(F)(F)F)cc(OC)c1,inactive
10,O=C1C=CC2(O[C@H](c3ccccc3)[C@@H](c3ccccc3)O2)[C@H](Sc2ccccc2O)C1,inactive
11,Cc1c(NC(=O)CN2CC(C)OC(C)C2)c(=O)n(-c2ccccc2)n1C (stereo not given),inactive
12,CN1CCN(C=NC2=NN(c3cccc(C(F)(F)F)c3)CC2)CC1,34.1 µM (active)
13,COc1cc(-c2cc(-c3ccc(O)cc3)nc(N)c2C#N)ccc1O,51.6 µM (active)
14,CCOc1ccc(NCc2cccn2-c2nnc(N3CCC(C(=O)NCCCN4CCCCC4)CC3)s2)cc1,68.9 µM (active)
15,O=[N+]([O-])c1ccc(N2CCN(CCOCCO)CC2)c([N+](=O)[O-])c1,inactive
16,Cc1ccc2oc(=O)c(/C=C(\O)c3ccccc3)nc2c1,59.2 µM (active)
17,CC1(C)CC(=O)C2=C(C1)OC1=C(C(=O)CC(C)(C)C1)C2c1ccc(O)cc1O,inactive
18,COc1cc(NC(=O)COC(=O)/C=C/c2ccc(O)c(OC)c2)cc(OC)c1,36.1 µM (active)
19,Clc1nssc1=Nc1ccc(Br)cc1,inactive
20,CCOc1cc(/C=C2/N=C(C)C(C(=O)OC)=C2O)ccc1O,29.6 µM (active)
21,CCOC(=O)c1[nH]c2ccccc2c1NC(=S)Nc1ccccc1C,45.3 µM (active)
22,Clc1cc(Br)ccc1OCCOCCN1CCCC1,inactive
23,CSc1nc(O)c(/C=C2\C=Nc3ccccc32)[nH]1,33.2 µM (active)
24,CCN(c1ccccc1)S(=O)(=O)c1ccc(N2CCN(c3ccc(O)cc3)CC2)nc1,53.5 µM (active)
25,COc1cc(/C=N/NC2=NCCCCC2)ccc1O,27.6 µM (active)
26,CSc1ccc(CN2CCC(N3CC(C)OC(C)C3)CC2)cc1 (stereo not given),inactive
27,O=c1c2ccccc2sn1-c1cccc(Cl)c1,inactive
